In PubChem BioAssay (EPA / NIEHS) one finds AC50 and outcome data, which are given here for 21 compounds.

Several values for one entry are separate records, joined by “and”; a condition that tells them apart may be missing. Identical values can stand only once. Records with an inconclusive call do not appear. Some structures have more than one record in an assay (separate samples or runs), and their calls can disagree. Activity calls are given as the source filed them. Rule for the calls: active = hit-call score of the fitted dose curve at least 0.9, where 1 is the maximum; inconclusive = response in the unintended direction; inactive = score below 0.9.

Test [1] is described as follows: ATG_XTT_Cytotoxicity: Cytotoxicity Assessment in the Attagene TRANS-FACTORIAL HepG2 Assay (AID 2283584).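 For AC50: XTT signal for cell number as viability in transfected HepG2 cells; cells exposed to compound for 24 h before reading; active means loss of viability signal versus DMSO baseline.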 The procedure, abridged: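 HepG2 cells transiently transfected with GAL4-UAS multiple reporter units, dosed 24 h; cytotoxicity read by XTT as loss of signal versus DMSO baseline.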
Test [2] in a line: TOX21_p53_BLA_p2_viability: Viability Assessment in the Tox21 HCT-116 p53 Agonism Beta-lactamase Assay, Phase 2 (AID 2283591).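 Note: actives lower the ATP signal meaning cytotoxicity.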 The procedure, abridged: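 HCT-116 p53-bla cells (4000/well) rested 5 h at 37C, then received compounds in DMSO (217-fold dilution) for 16 h at 37C, 5% CO2. After the CCF4 read, CellTiter-Glo was added; ATP luminescence was read after 30 min at room temperature.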

In test [3] the target is Cellular tumor antigen p53 (Homo sapiens) (UniProt P04637). Kind of test: TOX21_p53_BLA_p2_ratio: Tox21 HCT-116 p53 Agonism Beta-lactamase Assay, Ratio, Phase 2 (AID 2283592). The procedure, abridged:
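First, HCT116 reporter cells settle for 5 h at 37C. Next, DMSO compound solutions are pinned in (217-fold dilution) and left 16 h. Finally, CCF4-AM substrate is loaded 2 h at room temperature and the 460/530 nm ratio read.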

Test [4] in a line: TOX21_p53_BLA_p3_viability: Viability Assessment in the Tox21 HCT-116 p53 Agonism Beta-lactamase Assay, Phase 3 (AID 2283593).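 Note: cells exposed to compound for 16 h before reading.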 The method in brief: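 HCT-116 cells (4000/well) rested 5 h at 37C, then got DMSO compounds by pin tool (217-fold dilution) for 16 h at 37C, 5% CO2. After the bla read, CellTiter-Glo was added and luminescence read at 30 min, room temperature.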
For test [5], the target named is Cellular tumor antigen p53 (Homo sapiens) (UniProt P04637). Kind of test: TOX21_p53_BLA_p3_ratio: Tox21 HCT-116 p53 Agonism Beta-lactamase Assay, Ratio, Phase 3 (AID 2283596). The procedure, abridged:
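Cells were seeded at 4000/well, rested 5 h at 37C, then dosed with DMSO compound solutions (217-fold dilution) for 16 h. CCF4-AM substrate was loaded for 2 h at room temperature, and the 460/530 nm emission ratio was fitted for gain of signal versus DMSO.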

Test [6] shares this target. Kind of test: TOX21_p53_BLA_p5_ratio: Tox21 HCT-116 p53 Agonism Beta-lactamase Assay, Ratio, Phase 5 (AID 2283599). The procedure, abridged:
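HCT-116 cells carrying a p53-inducible beta-lactamase reporter were seeded at 4000 cells/well and dosed after 5 h with compound in DMSO (217-fold dilution). After 16 h at 37C, CCF4-AM substrate was added for 2 h, and the 460/530 nm emission ratio was scored as gain-of-signal versus DMSO.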

Test [7] in a line: TOX21_p53_BLA_p5_viability: Viability Assessment in the Tox21 HCT-116 p53 Agonism Beta-lactamase Assay, Phase 5 (AID 2283600). The method in brief:
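Decreased CellTiter-Glo luminescence denotes lost viability. Exposure: 16 h at 37C, 5% CO2, with compounds from DMSO stocks diluted 217-fold in wells of 4000 cells.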

The target of test [8] is Cellular tumor antigen p53 (Homo sapiens) (UniProt P04637). Kind of test: TOX21_p53_BLA_p4_ratio: Tox21 HCT-116 p53 Agonism Beta-lactamase Assay, Ratio, Phase 4 (AID 2283601). The procedure, abridged:
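HCT116 cells carrying an inducible beta-lactamase reporter were plated at 4000 cells/well, rested 5 h, then exposed to compounds in DMSO (217-fold dilution) for 16 h at 37C. CCF4-AM substrate was loaded 2 h at room temperature; 460/530 nm emission ratio scored gain-of-signal versus DMSO.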

Test [9] can be described thus: TOX21_p53_BLA_p4_viability: Viability Assessment in the Tox21 HCT-116 p53 Agonism Beta-lactamase Assay, Phase 4 (AID 2283597).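 Note: hits lower the luminescence signal meaning cytotoxicity.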 The method in brief: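 4000 HCT116 cells per well; 5 h attachment; compounds from DMSO, 217-fold dilution; 16 h at 37C. Then CCF4-AM, 2 h RT, followed by CellTiter-Glo, 30 min RT, luminescence. Decrease = cytotoxicity.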

Sequence of Cellular tumor antigen p53 (Homo sapiens) (P04637 whole entry, looked up): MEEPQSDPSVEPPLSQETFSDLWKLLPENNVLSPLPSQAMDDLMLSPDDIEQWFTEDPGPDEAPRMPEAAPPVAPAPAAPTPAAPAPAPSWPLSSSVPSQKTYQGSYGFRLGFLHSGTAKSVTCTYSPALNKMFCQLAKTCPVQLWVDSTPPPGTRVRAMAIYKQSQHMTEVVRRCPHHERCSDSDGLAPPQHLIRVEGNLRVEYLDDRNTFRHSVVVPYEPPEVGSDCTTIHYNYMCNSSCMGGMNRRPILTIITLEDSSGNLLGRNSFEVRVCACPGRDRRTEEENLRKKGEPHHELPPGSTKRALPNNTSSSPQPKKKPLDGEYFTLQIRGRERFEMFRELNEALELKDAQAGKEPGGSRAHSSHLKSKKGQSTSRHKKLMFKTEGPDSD

Take `C=CC(=O)OCC(CO)(COCC(COC(=O)C=C)(COC(=O)C=C)COC(=O)C=C)COC(=O)C=C`: the AC50 is 29.3 µM (active) in test [1]; 4.15 µM (active) in test [2]; 78.7 µM (active) in test [3]; 3.91 µM (active) in [4]; 82.5 µM (active) in test [6]; 2.74 µM (active) in test [7]. Also, the AC50 in test [8] was 65 µM (active). Also, in test [5], the outcome was inactive.

In the case of `CCCCCCCCCCCCCCCCCC[N+](C)(C)Cc1ccccc1`, the AC50 in test [1] is 29 µM (active); in [2], 41.1 µM (active); in test [3] it was 74.3 µM (active); in test [4] it was 24.4 µM (active); in test [5], 60.6 µM (active); in test [7] it was 15 µM (active). Also, the AC50 in test [8] is 69.6 µM (active). Further, the result in test [6] was inactive.

Take `CCCCCCCCCCCC[N+](C)(C)CCCCCCCCCCCC`: the AC50 was 62.4 µM (active) in test [1]; 23.5 µM (active) in test [2]; 41.4 µM (active) in test [3]; 50.7 µM (active) in test [4]; 66.5 µM (active) in [5]; 56.6 µM (active) in test [6]. Also, the AC50 in test [7] is 37 µM (active); in [8], 32.3 µM (active).

In the case of `C[C@]12CC[C@@H]3c4ccc(O)cc4CC[C@H]3[C@@H]1CC[C@@H]2OC(=O)CCC1CCCC1`, the compound was classed as inactive in [1], in test [2], in test [3], in test [4], in test [5] and in test [9]. Further, the result in test [6], in test [7] and in test [8] was inactive.

With `Cc1cc(Cc2cc(C)cc(C(C)(C)C)c2O)c(O)c(C(C)(C)C)c1`, the AC50 in [1] was 74.7 µM (active); in test [2], 10.8 µM (active) and 10.5 µM (active); in [3], 27.1 µM (active) and 46 µM (active); in test [4] it was 19.1 µM (active) and 20.2 µM (active); in test [5] it was 44.8 µM (active) and 57.1 µM (active); in [6] it was 33.6 µM (active) and 41.4 µM (active). The AC50 in [7] was 17.7 µM (active) and 16.7 µM (active); in [8], 24.2 µM (active) and 48.1 µM (active).

With `CC(C)(C)c1ccc(CCC=O)cc1`, the compound was classed as inactive in [1], in [2], in test [3], in test [4], in test [5] and in test [6]. For the same compound, the outcome in test [8] was inactive.

`c1cnc2c(c1)ccc1cccnc12`: the result in test [1], in [2], in test [3], in test [4], in test [5] and in test [6] was inactive. Further, the result in test [7] and in test [8] was inactive. Also, the values for the AC50 in [3] and in test [9] were 38.3 µM (active) and 41.8 µM (active), respectively.

`O=C1OC(=O)c2cc(-c3ccc4c(c3)C(=O)OC4=O)ccc21`: the compound was classed as inactive in test [1], in test [2], in test [3], in test [4], in test [5] and in test [9]. Besides, the outcome in [6], in [7] and in test [8] was inactive.

For `O=C1OC2(c3ccccc31)c1cc(I)c(O)c(I)c1Oc1c2cc(I)c(O)c1I`, the compound was classed as inactive in test [1], in [2], in [3], in [4], in test [5] and in test [6]. The compound was classed as inactive in test [7] and in test [8]. For the same compound, the AC50 is 78.6 µM (active) in test [3], 87.3 µM (active) in [5], 83 µM (active) in test [6] and 73.9 µM (active) in [8].

`O=C(NO)c1ccccc1`: the compound was classed as inactive in test [1], in test [2], in test [3], in test [4], in [5] and in test [6]. Further, the result in test [7] and in test [8] was inactive.

Consider `Cc1ccccc1C(OCCN(C)C)c1ccccc1` (stereo not given), for which the compound was called inactive in test [1], in test [2], in test [3], in [4] and in [5].

With `NNc1nc(-c2ccc([N+](=O)[O-])cc2)cs1`, the result in test [1], in [2], in [4] and in test [7] was inactive. Moreover, the AC50 is 40.1 µM (active) in test [3]; 55.7 µM (active) in test [5]; 46.1 µM (active) in test [9]; 39.6 µM (active) in test [6]; 43.5 µM (active) in test [8].

Regarding `CC=O`, in test [1], the result was inactive. For the same compound, the AC50 in [2] was 46.2 µM (active); in test [3], 3.17 µM (active); in test [4] it was 86.1 µM (active); in [5], 2.37 µM (active); in [9] it was 47.9 µM (active); in test [6], 30.3 µM (active). In addition, the AC50 in test [7] was 74.4 µM (active); in [8] it was 62.6 µM (active).

With `Cc1cc(=O)oc2cc(O)ccc12`, the result in test [1], in test [2], in [3], in test [4], in test [5] and in test [6] was inactive. For the same compound, the call in test [7] and in test [8] was inactive. For the same compound, the AC50 is 65 µM (active) and 38.4 µM (active) in [6]; 53.2 µM (active) and 54.1 µM (active) in [8].

Consider `CC(C)(C)c1ccc(O)c(O)c1`, for which the result in test [1], in [2], in [3], in [4], in test [5] and in test [6] was inactive. In addition, the outcome in [7] and in test [8] was inactive.

In the case of `CCCCCCOC(=O)c1ccc(O)cc1`, the AC50 is 149 µM (active) in test [1]; 67.3 µM (active) in test [3]; 86 µM (active) in [5]; 43.2 µM (active) and 64.2 µM (active) in test [9]; 70.6 µM (active) and 76.8 µM (active) in test [6]; 67.3 µM (active) and 80 µM (active) in test [8]. Further, the compound was classed as inactive in test [2], in test [3], in test [4], in [5] and in test [7].

On to `Nc1cc(Cl)c(-c2cc(Cl)c(N)cc2Cl)cc1Cl`, for which the outcome in test [1] was inactive. For the same compound, the AC50 in test [2] was 31.3 µM (active) and 40.9 µM (active); in test [3], 69 µM (active) and 81.7 µM (active); in [4], 70.8 µM (active) and 63.8 µM (active); in test [5], 86.4 µM (active) and 84.5 µM (active); in test [6] it was 85.2 µM (active) and 85.6 µM (active); in test [7], 71.8 µM (active) and 61.9 µM (active). Besides, in [8], the AC50 was 81.8 µM (active) and 57.1 µM (active).

Turning to `Oc1c(Cl)ccc(Cl)c1Cl`, the compound was called inactive in test [1], in test [2], in test [3], in test [4], in test [5] and in test [9]. The outcome in [6], in [7] and in [8] was inactive.

Regarding `O=C(Nc1cccc([N+](=O)[O-])c1)c1cc2ccccc2cc1O`, the result in test [1], in test [2], in [4] and in test [7] was inactive. In addition, the AC50 in [3] was 1.17 µM (active); in [5], 1.1 µM (active); in [6], 4.65 µM (active); in [8] it was 11.6 µM (active).

Regarding `CCCCCCCCCCCC(=O)NCCCN(C)C`, the outcome in test [1] was inactive. For the same compound, the AC50 was 44.2 µM (active) in test [2]; 87.1 µM (active) in [3]; 47.3 µM (active) in test [4]; 87.2 µM (active) in test [5]; 86 µM (active) in [6]; 65.7 µM (active) in [7]. Moreover, in test [8], the AC50 was 59.8 µM (active).

Take `NS(=O)(=O)O`: the compound was called inactive in test [1], in test [2], in test [3], in test [4], in test [5] and in test [6]. In addition, the call in test [7] and in [8] was inactive.

As usually defined, the AC50 is the concentration at which the activity in the assay is half-maximal.
